Out of some 2,400 compounds screened, about 2,200 (92%) were called active.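 How the source made its calls: active means mean inhibition over triplicate runs exceeds the cutoff derived for the earlier primary screen (cut at about 25% in these data); inactive means the rest.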 So high a share suggests a set chosen from earlier hits. The list shows a part of the results.
target: Platelet-activating factor acetylhydrolase IB subunit alpha2 (Homo sapiens) (UniProt P68402); assay: PAFAH1B2 inhibitors, confirmation, biochemical, fluorescence polarization, FP-rhodamine probe, triplicate (AID 493034); conditions: recombinant PAFAH1B2, FP-rhodamine probe fluorescence polarization; at 3.39 µM; stronger effect = higher value;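 further: 0% = enzyme with DMSO and 100% = wells lacking PAFAH1B2 protein; inhibitors lower polarization by leaving the probe unbound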
Sequence (P68402 whole entry, looked up): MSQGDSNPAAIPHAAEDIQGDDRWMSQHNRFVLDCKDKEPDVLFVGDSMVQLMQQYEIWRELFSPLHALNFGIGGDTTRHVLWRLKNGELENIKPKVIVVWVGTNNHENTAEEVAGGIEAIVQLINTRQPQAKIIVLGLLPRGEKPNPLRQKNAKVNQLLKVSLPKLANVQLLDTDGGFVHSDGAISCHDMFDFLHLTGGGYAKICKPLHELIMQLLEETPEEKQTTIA

Compound	inhibition
O=C(NNC(=O)C12CC3CC(CC(C3)C1)C2)c1cccc([N+](=O)[O-])c1	18.9% (inactive)
N#Cc1c(NC(=O)Cn2c(=O)oc3ccccc32)oc(-c2ccccc2)c1-c1ccccc1	45% (active)
CCN(CC)S(=O)(=O)c1ccc(C(=O)NNC(=O)C2CCN(S(=O)(=O)c3ccc(Cl)cc3)CC2)cc1	37.9% (active)
Cc1ccc(CN2[C@@H](CC3CCCCC3)COCCS2(=O)=O)cc1	23.1% (inactive)
Cc1ccc(SCc2[nH]nc3c2C2(CCSCC2)C(C#N)=C(N)O3)cc1	32.9% (active)
Cc1nc2ccccn2c1-c1ccnn1S(=O)(=O)c1ccc(F)cc1	22.7% (inactive)
Cc1ccc(S(=O)(=O)Nc2cc(C)c(O)c(S(=O)(=O)c3ccc(C)cc3)c2)cc1	28.9% (active)
CCOc1ccc(OCCSc2nc3ccccc3c(=O)[nH]2)cc1	3.03% (inactive)
CCN(C(=O)CSc1nnc(-c2ccc3c(c2)OCO3)o1)C1CCS(=O)(=O)C1 (configuration not stated)	1.27% (inactive)
Cc1ccc([N+](=O)[O-])c(-c2n[nH]c(=S)n2-c2cccc(Cl)c2)c1	24% (inactive)
CC1CC(C)CN(C(=O)Cc2c(C(=O)O)[nH]c3ccc(Cl)cc23)C1 (configuration not stated)	73.8% (active)
O=C1N(c2ccccc2)C(c2ccccc2)C12CCCCC2 (configuration not stated)	24% (inactive)
O=C(COC(=O)C12CC3CC(CC(Br)(C3)C1)C2)Nc1cccnc1Cl	36.7% (active)
Nc1ccc(CSc2ccccc2)cc1	30.1% (active)
O=[N+]([O-])c1ccc(O)c(/C=N/Nc2nc3ccccc3[nH]2)c1	28.4% (active)
Cc1ccc(C)c(Cn2nnc3c(=O)[nH]c(C(=O)NCC4CCCO4)nc32)c1 (configuration not stated)	5.01% (inactive)
Oc1cc2c(cc1O)CN(C(=S)NCCc1ccc(Cl)cc1)CCC2	55.2% (active)
O=C(O)c1sccc1SCc1ccc(Cl)cc1Cl	22.4% (inactive)
CC1(c2ccc(Cl)cc2)NC(=S)N2C1NC(=S)N2c1ccccc1 (configuration not stated)	18.1% (inactive)

Compound	inhibition
Cc1ccc(S(=O)(=O)Nc2ccc(Cl)cc2C(=O)c2ccc(F)cc2)cc1	27.2% (active)
Cc1ccc(OCCC(=O)OCC(=O)NC2CCCC(C)C2C)cc1 (configuration not stated)	21.5% (inactive)
O=C(Oc1ccc(OC(=O)c2ccco2)c(S(=O)(=O)c2ccc(Br)cc2)c1)c1ccco1	34% (active)
NC(=S)N=Nc1c(O)n(CCCl)c2ccc(Br)cc12	30.4% (active)
O=C(COc1ccc2c(-c3ccccc3)cc(=O)oc2c1)N[C@@H](Cc1c[nH]c2ccc(O)cc12)C(=O)O	55.4% (active)
O=C(O)c1[nH]c2ccccc2c1C(c1ccccc1)c1c(C(=O)O)[nH]c2ccccc12	75.9% (active)
CC(C)(C)[C@H]1COC(=O)[C@@H](Cc2ccc(F)cc2)C/C=C\C[C@@H](CC(=O)N[C@@H](CO)Cc2ccccc2)C(=O)N1	32.7% (active)
C[C@@H]1CN([C@H](C)CO)C(=O)c2cccc(NC(=O)NC3CCCCC3)c2O[C@@H]1CN(C)C(=O)Nc1ccc(C(F)(F)F)cc1	55.7% (active)
N=c1c(S(=O)(=O)c2ccc(Br)cc2)cc2c(=O)n3ccccc3nc2n1CCN1CCOCC1	22.9% (inactive)
O=C(CCN1C(=O)/C(=C/c2ccccc2Cl)SC1=S)NC1=NCCS1	6.52% (inactive)
CCOC(=O)N1CCN(C(=O)c2ccccc2NC(=O)COc2ccccc2)CC1	1.01% (inactive)
COc1ccc(NC(=O)O/N=C/c2ccc(Br)cc2)cc1	7.26% (inactive)
CC(Sc1ccc(S(=O)(=O)N2CCN(C)CC2)cn1)C(=O)NC1(C#N)CCCCC1 (configuration not stated)	22.4% (inactive)
COc1ccc2[nH]c(C(=O)NCCN3CCOCC3)cc2c1	6.21% (inactive)
NC(=O)CSc1ccc(Br)cc1	39.5% (active)
COc1ccc(CCN(C)Cc2c(O)ccc3cc(Br)ccc23)cc1OC	14.9% (inactive)
CCc1ccc(S(=O)(=O)NCCc2csc(-c3ccccc3)n2)s1	22.1% (inactive)
O=C(Nc1sc(-c2ccccc2)cc1C(=O)O)c1ccccc1	28.8% (active)
O=C(O)c1ccn2c(C(=O)c3ccc(Cl)cc3)c(-c3ccccc3)cc2c1	62.6% (active)

Compound	inhibition
Cc1ccc2c(c1)C=CC(C)N2C(=O)c1ccccc1 (configuration not stated)	21.4% (inactive)
O=C(C[C@@H]1C/C=C\C[C@@H](Cc2ccc(F)cc2)C(=O)OC[C@H]2CCCN2C1=O)N[C@H](CO)Cc1ccccc1	32.1% (active)
O=c1[nH]c2c(s1)C(c1ccco1)C1C3CCC(C3)C1S2 (configuration not stated)	51.9% (active)
CCOC(=O)C(CC(=O)O)=C(c1ccccc1)c1ccccc1	17.7% (inactive)
CCCCCCCCCCCCCC(=O)O	22.4% (inactive)
O=C1OC[C@@H]2CCCN2C(=O)[C@H](CC(=O)N(CCO)Cc2ccccc2)C/C=C\C[C@H]1Cc1ccc(F)cc1	33.2% (active)
Cc1ccc(CSc2nnc(NC(=O)C3COc4ccccc4O3)s2)cc1 (configuration not stated)	21.4% (inactive)
O=C(O)c1ccc(NS(=O)(=O)c2ccc(Cl)c(Cl)c2)cc1O	20.1% (inactive)
COc1cc(Cl)cc(C(c2c(C(=O)O)[nH]c3ccccc23)c2c(C(=O)O)[nH]c3ccccc23)c1O	71% (active)
Cc1ccc(S(=O)(=O)n2cc(CO)c3ccccc32)cc1	40% (active)
CC(C)C1Nc2c(O)cc(Cl)c([N+](=O)[O-])c2C2C=CCC21 (configuration not stated)	39.4% (active)
O=C(N/N=C/c1cc([N+](=O)[O-])ccc1O)Nc1ccccc1	16.1% (inactive)
N#Cc1c(-c2ccccc2)nc(SCC(=O)N(c2ccccc2)c2ccccc2)[nH]c1=O	38.8% (active)
O=C(O)CCCN1C(=O)C2C3CC(C2C1=O)C1C(c2ccccc2)c2sc(=O)[nH]c2SC31 (configuration not stated)	74% (active)
CC1CCN(S(=O)(=O)c2ccc(NC(=O)CN3CCCCCC3)cc2)CC1	20.4% (inactive)
O=[N+]([O-])c1cc(C2Nc3cccc4cccc(c34)N2)ccc1Cl	-0.07% (inactive)
O=C(CC1CC2CCC1C2)Nc1nc(-c2ccccn2)cs1 (configuration not stated)	45.4% (active)
O=C(CNC(=O)c1cccc(Br)c1)N/N=C/c1cc(Br)cc(Br)c1O	33.1% (active)
Cc1ccc(NC(=O)O/N=C/c2ccc(Br)cc2)cc1	15.5% (inactive)
